# Activity calls are given as the source filed them. How the source made its calls: active means hit-call score of the fitted dose curve at least 0.9, where 1 is the maximum; inactive means score below 0.9.
# Assay: ATG_SREBP_CIS: Attagene CIS-FACTORIAL HepG2 Assay for human Sterol Regulatory Element Binding (SREBP) (AID 2282962)
# Details: HepG2 Attagene cis-factorial SREBP reporter, mRNA; actives raise or lower the signal
# Protocol: ATG_CIS is a cell-based, multiplexed-readout assay that uses HepG2, a human liver cell line, with measurements taken at 24 hours after chemical dosing in a 24-well plate.ATG_SREBP_CIS is one of 52 assay component(s) measured or calculated from the ATG_CIS assay. It is designed to make measurements of mRNA induction, a form of inducible reporter, as detected with fluorescence intensity signals by Reverse transcription polymerase chain reaction (RT-PCR) and Capillary electrophoresis technology.Data from the assay component ATG_SREBP_CIS was analyzed into 1 assay endpoint. This assay endpoint, ATG_SREBP_CIS, was analyzed with bidirectional fitting relative to DMSO as the negative control and baseline of activity. Using a type of inducible reporter, measures of mRNA for gain or loss-of-signal activity can be used to understand the reporter gene at the transcription factor-level as they relate to the gene SREBF1. Furthermore, this assay endpoint can be referred to as a primary readout, because this assay has produced multiple assay endpoints where this one serves a reporter gene function. To generalize the intended target to other relatable targets, this assay endpoint is annotated to the dna binding intended target family, where the subfamily is basic helix-loop-helix leucine zipper.
# Human liver HepG2 cells are transiently transfected with multiple reporter transcription units (MRTUs) in 6-well plates using FuGene 6 reagent (Roche; 3 ml FuGene/1 mg DNA). The MRTU constructs are regulated by a cis-regulating element (promoter). […] A major difference between the CIS and TRANS system is that in CIS activities of endogenous TFs are measured, whereas the TRANS assay evaluates changes in activities of exogenous, chimeric NR-Gal4 proteins. […] At the end of 24 hour incubation, total RNA was isolated using TriZol reagent (Invitrogen). The isolated RNA is then reverse-transcribed using oligo(dT) primer and Mo-MLV reverse transcriptase (Invitrogen) with DNAse I (Ambion) treatment for 30 min. The one-tenth of the produced cDNA was amplified by PCR using Taq DNA polymerase (Invitrogen) and two reporter sequence-specific primers. The PCR products were fluorescently labeled by primer extension with 6-arboxyfluorescein (6-FAM) 5'-labeled reporter sequence-specific primer (2 min at 95 C, 20 s at 68 C and 10 min at 72 C) and these products were digested with 5U of HpaI (New England Biolabs) for 2h at 37 C. The fragments were purified using Qiaquick PCR columns (Qiagen), analyzed on an ABI 3130xL genetic analyzer (Applied Biosystems) with peak positions identified by using a set of X-rhodamine (ROX)-labeled MapMarker1000 molecular weight standards (BioVentures). The raw capillary electrophoresis data was processed using Attagraph software (Attagene).
Structure (SMILES),outcome,AC50
OCC(CO)(CO)COCC(CO)(CO)CO,inactive,
C=C(C)C(=O)O,inactive,
Cc1ccc(O)c(C(C)(C)C)c1,,100 µM (active)
CO[Si](CCCn1c(=O)n(CCC[Si](OC)(OC)OC)c(=O)n(CCC[Si](OC)(OC)OC)c1=O)(OC)OC,inactive,
S=C(S)NCCNC(=S)S,inactive,
C=C(C)C(=O)OCCOC(=O)CC(C)=O,inactive,
OCCN1CCNCC1,inactive,
CCCCCCCCCC=O,inactive,
C[C@]12CC[C@H]3[C@@H](CCC4=CC(=O)CC[C@@]43C)[C@@H]1CC[C@@H]2C(=O)CO,inactive,
O=C=NC1CCC(CC2CCC(N=C=O)CC2)CC1 (stereo not given),inactive,
Clc1sc(Cl)c(Cl)c1Cl,inactive,
CC(C)(C)C(=O)c1ccccc1,inactive,
CC1=CC(=O)NS(=O)(=O)O1,inactive,
CN(C)c1ccc(O)c2c1C[C@H]1C[C@H]3[C@H](N(C)C)C(=O)C(C(N)=O)=C(O)[C@@]3(O)C(=O)C1=C2O,inactive,
CO[Si](C)(OC)c1ccccc1,inactive,
Cc1ccc(Nc2ccc(O)c3c2C(=O)c2ccccc2C3=O)cc1,inactive,
CCCCC[Si](OCC)(OCC)OCC,inactive,
CC(C=O)Cc1ccc(C(C)C)cc1 (stereo not given),inactive,
Cc1c(N(C)C)c(=O)n(-c2ccccc2)n1C,inactive,
Cc1ccc(C(C)C)cc1O,inactive,

Structure (SMILES),outcome,AC50
CNCCCC12CCC(c3ccccc31)c1ccccc12,inactive,
CN1[C@@H]2CC(OC(=O)[C@H](CO)c3ccccc3)C[C@H]1[C@@H]1O[C@@H]12 (stereo not given in full),inactive,
O=C(O)c1cccc(C(F)(F)F)c1,inactive,
N#Cc1nc(Cl)c(Cl)c(Cl)c1Cl,,5.74 µM (active)
OCCCCCO,inactive,
CCCCCC=CCC(=O)OC,inactive,
CCCC/C=C\CCCCCCCCCC=O,inactive,
CCOc1ccccc1OCC,inactive,
CN(C)C(=N)N=C(N)N,inactive,
C=C(C)C(=O)O[C@H]1C[C@@H]2CC[C@@]1(C)C2(C)C,,175 µM (active)
C=CC(=O)OCC(O)COc1ccccc1 (stereo not given),inactive,
O=C(O)C[C@H](O)C[C@H](O)/C=C/c1c(C2CC2)nc2ccccc2c1-c1ccc(F)cc1,,0.0712 µM (active)
Sc1nc(S)nc(S)n1,inactive,
CCCOCC(C)O (stereo not given),inactive,
COc1cccc(OC)c1,inactive,
Fc1c(F)c(F)c(Br)c(F)c1F,inactive,
CC1CC(OC(=O)c2ccccc2O)CC(C)(C)C1 (stereo not given),inactive,
CC(=O)O[C@H](CC(=O)[O-])C[N+](C)(C)C,inactive,
COC(=O)Cc1cccc2ccccc12,inactive,
CC(C)=CCCC(C)=CCCC(C)=CCO,,41.4 µM (active)
